Compounds without any hit were thinned out: in the full panel of roughly 79,000, 15% have a hit. Rule as the data show it: active = growth inhibition above about 70%; inactive = the rest.
Experiments:
[1] = NCI Yeast Anticancer Drug Screen. Data for the rad50 strain (AID 155);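 also: 0% = growth of vehicle-only cultures of the same strain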; settings: S. cerevisiae rad50 strain growth inhibition; at 50.0 µM; stronger effect = higher value
Method in brief: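 A DNA repair-deficient yeast mutant serves as the test organism; compound-induced growth inhibition is calculated against vehicle-treated cells.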

[2] = NCI Yeast Anticancer Drug Screen. Data for the mec2-1 strain (AID 157); settings: S. cerevisiae mec2-1 strain, at 50.0 µM, stronger effect = higher value
Method in brief: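 Cells of the genetically defined mec2-1 yeast strain are incubated with test compound. Inhibition of growth is calculated against vehicle-treated controls.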

[3] = NCI Yeast Anticancer Drug Screen. Data for the sgs1 mgt1 strain (AID 161);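 also: 0% = growth of cultures given vehicle only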; settings: S. cerevisiae sgs1 mgt1 strain, at 50.0 µM, stronger effect = higher value
Method in brief: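 Genetically altered yeast, compound exposure, growth inhibition relative to vehicle.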

[4] = NCI Yeast Anticancer Drug Screen. Data for the cln2 rad14 strain (AID 165);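 also: 0% = growth equal to vehicle treated cultures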; settings: S. cerevisiae cln2 rad14 strain, at 50.0 µM, stronger effect = higher value
Method in brief: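 The screen exposed genetically defined yeast (cln2 rad14) to test compounds and scored growth inhibition relative to vehicle-treated controls.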

[5] = NCI Yeast Anticancer Drug Screen. Data for the bub3 strain (AID 167); settings: S. cerevisiae bub3 mutant strain, at 50.0 µM, stronger effect = higher value
Method in brief: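 Inhibition values come from growth of compound-treated mutant yeast normalised to vehicle-treated controls.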

[6] = NCI Yeast Anticancer Drug Screen. Data for the mlh1 rad18 strain (AID 175); settings: S. cerevisiae mlh1 rad18 strain growth inhibition; at 50.0 µM; stronger effect = higher value
Method in brief: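 Compound-treated yeast growth, normalised to vehicle controls. Strain bears defined DNA repair mutations.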

Measured: growth inhibition

[O-]/[N+](=C\c1ccc(OCc2ccccc2)cc1)c1ccccc1
inactive: [1] 16.5% | [2] -18.4% | [3] -20.7% | [4] -2.65% | [5] -4.25% | [6] -13.5%

COc1cc([N+](=O)[O-])ccc1C(=O)NC(CCC(=O)O)C(=O)O (stereo unspecified)
inactive: [1] -12.6% | [2] -19.9% | [3] 19.1% | [4] -20.4% | [5] 28.6% | [6] -22.1%

COc1cc2c(cc1OC)[C@H]1C(COC(=O)Nc3ccccc3)CN1CC2 (stereo partly specified)
inactive: [1] -28.9% | [2] -0.7% | [3] -42.7% | [4] -9.75% | [5] -30.6% | [6] -49.1%

CC(=O)OCC1OC(Oc2cccc(C=C(C(C)=O)C(C)=O)c2)C(OC(C)=O)C(OC(C)=O)C1OC(C)=O (stereo unspecified)
inactive: [1] 9.25% | [2] 3.25% | [3] 6.65% | [4] 5.3% | [5] 0.65% | [6] 30.7%

CC(=O)Nc1ccc(NC(=O)Nc2cc(Cl)ccc2C)cc1
inactive: [1] 14.3% | [2] 5.05% | [3] 0.7% | [4] 13.1% | [5] 17.8% | [6] 5.1%

O=[N+]([O-])c1nccn1CCCN=c1c2ccccc2n(O)c2ccccc12
inactive: [1] 8.9% | [2] -16.4% | [3] -5.85% | [4] -5.8% | [5] -12.7% | [6] -33.4%

COC(=O)CCCCCCCCC(C)C(C)=O (stereo unspecified)
inactive: [1] -34.8% | [2] -29.8% | [3] -16.4% | [4] -12.5% | [5] -45.3% | [6] -32.5%

CCc1nc(N)nc(N)c1-c1ccc(OC)c([N+](=O)[O-])c1
inactive: [1] 3.25% | [2] -14.7% | [3] -27.2% | [4] 24.9% | [5] -21.4% | [6] 7.9%

O=C(Cl)c1cc(Cl)cc(Cl)c1Br
inactive: [1] 12.9% | [2] 4.7% | [3] 34.5% | [4] 17.6% | [5] 15.9% | [6] 25.7%

Cc1nc(-n2nc(-c3ccccc3)cc2-c2ccccc2)sc1C(=O)CC(=O)C(=O)Nc1ccc(Cl)c(Cl)c1
inactive: [1] 6.15% | [2] -5.55% | [3] 24.6% | [4] 13.8% | [5] 48.5% | [6] 24.8%

C=C1CCCC(C)(C)C1CC/C(C)=C/CC/C(C)=C/CO (stereo unspecified)
inactive: [1] -0.75% | [2] -1.45% | [3] 12.7% | [4] 8.4% | [5] 8.75% | [6] 12.1%

O=[N+]([O-])c1ccc(-c2noc(-c3ccccc3)c2C2=NCCN2)cc1
inactive: [1] -9.85% | [2] -6% | [3] 5.25% | [4] 4.75% | [5] 7.8% | [6] 7.6%

O=C(O)CCC(=O)Nc1ccccc1C(=O)O
inactive: [1] -1.15% | [2] 11.8% | [3] -8.15% | [4] 0.15% | [5] 5.6% | [6] -4.5%

CC(=O)Nc1cc2cc(NC(=O)C(Cl)(Cl)Cl)ccc2oc1=O
inactive: [1] -24.3% | [2] -17.4% | [3] -4.65% | [4] 0.55% | [5] -11.7% | [6] -24.6%

COC(=O)NN=C1C(C)(C)C(=NNC(=O)OC)C1(C)C
inactive: [1] 2.25% | [2] -15.5% | [3] -8.6% | [4] 27.1% | [5] -17.6% | [6] -5.4%

O=C(Nc1ccccc1)C1C2C=CC(CC2)C1C(=O)Nc1ccccc1 (stereo unspecified)
inactive: [1] -0.25% | [2] 4.95% | [3] 7.7% | [4] -10.2% | [5] -11.5% | [6] -13.6%

CCOC(=O)C(C)(C)Oc1ccc(N=[N+]=[N-])cc1
inactive: [1] 13.1% | [2] 9.15% | [3] 41.5% | [4] 4.35% | [5] 5.8% | [6] 19.6%

NS(=O)(=O)c1ccc(NC2=CC(=O)C(=O)c3ccccc32)cc1
inactive: [1] -6.4% | [2] -5.6% | [3] -21.4% | [4] 2.4% | [5] -7.55% | [6] -11.6%

Cc1cc(N(CCC#N)S(=O)(=O)c2ccccc2)ccc1C=O
inactive: [1] 25.9% | [2] -34.1% | [3] 13.9% | [4] -9.05% | [5] -9.15% | [6] -4.15%

CC1(C)C2CCC(CCOC(=O)COc3ccc(Cl)cc3Cl)C1C2 (stereo unspecified)
inactive: [1] -13% | [2] -5.45% | [3] 1% | [4] -34.8% | [5] 5% | [6] 29%

CCCCN1C(=O)CC2[C@@H]3CCc4cc(OC)ccc4C3CC[C@]2(C)C1=O (stereo partly specified)
inactive: [1] 9.05% | [2] 11.6% | [3] 16.1% | [4] 26.6% | [5] 13.8% | [6] 14.4%
